The source of these data is PubChem BioAssay (NCI).

Compounds without any hit were thinned out: in the full panel of roughly 79,000, 15% have a hit. Unmarked numbers belong to inactive results. Activity calls are given as the source filed them. Rule as the data show it: active = growth inhibition above about 70%; inactive = the rest.

Assay [1] can be described thus: NCI Yeast Anticancer Drug Screen. Data for the rad50 strain (AID 155).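 Also: 0% = growth of vehicle-only cultures of the same strain.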 As to conditions: S. cerevisiae rad50 strain growth inhibition, active compounds read high. Summed up:
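Relative growth inhibition (compound vs vehicle) was measured in yeast with a defined repair-gene alteration.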

Assay [2] can be described thus: NCI Yeast Anticancer Drug Screen. Data for the mec2-1 strain (AID 157). As to conditions: S. cerevisiae mec2-1 strain, active compounds read high. An outline of the steps: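 Strain: mec2-1 (DNA repair/cell cycle alteration). Compound exposure, then growth measured; inhibition expressed relative to vehicle.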
The nature of assay [3]: NCI Yeast Anticancer Drug Screen. Data for the sgs1 mgt1 strain (AID 161).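 Also: 0% = growth of cultures given vehicle only.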 Conditions: S. cerevisiae sgs1 mgt1 strain, active compounds read high. An outline of the steps:
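Read-out: growth inhibition vs vehicle controls. Cells: mutant yeast strain deficient in DNA damage repair.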

Assay [4] can be described thus: NCI Yeast Anticancer Drug Screen. Data for the cln2 rad14 strain (AID 165).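 Also: 0% = growth equal to vehicle treated cultures.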 As to conditions: S. cerevisiae cln2 rad14 strain, active compounds read high. An outline of the steps: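 Compounds are applied to the cln2 rad14 yeast strain, and growth is then compared with that of vehicle-treated cultures to give inhibition.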
The nature of assay [5]: NCI Yeast Anticancer Drug Screen. Data for the bub3 strain (AID 167). As to conditions: S. cerevisiae bub3 mutant strain, active compounds read high. Summed up:
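Screening used yeast with an engineered genetic alteration affecting cell cycle control. Compound-exposed cultures were compared with vehicle cultures, and reduced growth was taken as inhibition.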

Assay [6] in a line: NCI Yeast Anticancer Drug Screen. Data for the mlh1 rad18 strain (AID 175). Conditions: S. cerevisiae mlh1 rad18 strain growth inhibition, active compounds read high. An outline of the steps: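 Read-out is yeast growth inhibition, calculated against vehicle-only controls. The compound was applied to a strain engineered with DNA damage repair alterations.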
[7] abbreviates: at 5.0 µM (retest, dose inferred, filed as 0.5).
[8] abbreviates: at 50.0 µM (retest, dose inferred, filed as 5.0).

On to `C=CCCCCCCCCC(=O)CCCCCCCCC=C`, for which the growth inhibition was 0% in assay [1] (setting [7]); 2% in assay [1] (setting [8]); 7.6% in assay [1] (at 50.0 µM); -2% in assay [2] (setting [7]); 3% in assay [2] (setting [8]); 9.2% in assay [2] (at 50.0 µM). Besides, the growth inhibition is -2% in assay [3] (setting [7]); 0% in assay [3] (setting [8]); -3.35% in assay [3] (at 50.0 µM); 6% in assay [4] (setting [7]); 3% in assay [4] (setting [8]); 58.8% in assay [4] (at 50.0 µM). Further, the growth inhibition in assay [5] (setting [7]) was -1%; in assay [5] (setting [8]), 4%; in assay [5] (at 50.0 µM), 14%; in assay [6] (setting [7]), -4%; in assay [6] (setting [8]), 1%; in assay [6] (at 50.0 µM) it was 5.75%.
Consider `C1=C(c2ccccc2)CCc2ccccc21`, for which the growth inhibition in assay [1] (setting [7]) was 1%; in assay [1] (setting [8]), 14%; in assay [1] (at 50.0 µM), 12.7%; in assay [2] (setting [7]), 5%; in assay [2] (setting [8]) it was -1%; in assay [2] (at 50.0 µM) it was -11.5%. Besides, the growth inhibition in assay [3] (setting [7]) is 5%; in assay [3] (setting [8]), 14%; in assay [3] (at 50.0 µM), -1.95%; in assay [4] (setting [7]), 0%; in assay [4] (setting [8]), -14%; in assay [4] (at 50.0 µM), 50.9%. The growth inhibition was -3% in assay [5] (setting [7]); 3% in assay [5] (setting [8]); 2.6% in assay [5] (at 50.0 µM); -4% in assay [6] (setting [7]); 3% in assay [6] (setting [8]); 1.5% in assay [6] (at 50.0 µM).
For `Nc1nc(Cl)cc(Nc2ccc(Cl)c(Cl)c2)n1`, the growth inhibition in assay [1] (setting [7]) was -1%; in assay [1] (setting [8]), 91% (active); in assay [1] (at 50.0 µM) it was 72.8% (active); in assay [2] (setting [7]) it was -2%; in assay [2] (setting [8]), 73% (active); in assay [2] (at 50.0 µM), 70.3% (active). For the same compound, the growth inhibition in assay [3] (setting [7]) was -4%; in assay [3] (setting [8]), 77% (active); in assay [3] (at 50.0 µM) it was 95.8% (active); in assay [4] (setting [7]), 16%; in assay [4] (setting [8]), 58%; in assay [4] (at 50.0 µM), 51.7%. In addition, the growth inhibition in assay [5] (setting [7]) was 3%; in assay [5] (setting [8]), 92% (active); in assay [5] (at 50.0 µM) it was 93.2% (active); in assay [6] (setting [7]), -3%; in assay [6] (setting [8]), 79% (active); in assay [6] (at 50.0 µM), 89.8% (active).
For the compound `O=c1sc(=S)[nH]c2ccccc12`, the growth inhibition in assay [1] (setting [7]) is -3%; in assay [1] (setting [8]), 10%; in assay [1] (at 50.0 µM) it was 76.8% (active); in assay [2] (setting [7]) it was 6%; in assay [2] (setting [8]), 43%; in assay [2] (at 50.0 µM), 69.1%. The growth inhibition in assay [3] (setting [7]) is 3%; in assay [3] (setting [8]), 41%; in assay [3] (at 50.0 µM), 78.9% (active); in assay [4] (setting [7]), -4%; in assay [4] (setting [8]), 3%; in assay [4] (at 50.0 µM), 71.5% (active). The growth inhibition in assay [5] (setting [7]) is -1%; in assay [5] (setting [8]), 7%; in assay [5] (at 50.0 µM) it was 67.5%; in assay [6] (setting [7]) it was 16%; in assay [6] (setting [8]), 31%; in assay [6] (at 50.0 µM) it was 72.2% (active).
As to `CN=S(=O)(OCCCCCCCCCOS(=O)(=NC)c1ccc(C)cc1)c1ccc(C)cc1` (stereo not given), the growth inhibition in assay [1] (setting [7]) is 17%; in assay [1] (setting [8]), 12%; in assay [1] (at 50.0 µM) it was 42.5%; in assay [2] (setting [7]), 14%; in assay [2] (setting [8]) it was 6%; in assay [2] (at 50.0 µM) it was 70% (active). The growth inhibition in assay [3] (setting [7]) was 16%; in assay [3] (setting [8]), 15%; in assay [3] (at 50.0 µM), 19.7%; in assay [4] (setting [7]), 29%; in assay [4] (setting [8]), -1%; in assay [4] (at 50.0 µM), -5.85%. Besides, the growth inhibition in assay [5] (setting [7]) was 20%; in assay [5] (setting [8]), 20%; in assay [5] (at 50.0 µM) it was -35.3%; in assay [6] (setting [7]), 18%; in assay [6] (setting [8]), 11%; in assay [6] (at 50.0 µM) it was -80.8%.
`S=c1c2ccccc2[nH]c2ccccc12`: the growth inhibition in assay [1] (setting [7]) is -3%; in assay [1] (setting [8]), 86% (active); in assay [1] (at 50.0 µM), 89.2% (active); in assay [2] (setting [7]), -6%; in assay [2] (setting [8]), 62%; in assay [2] (at 50.0 µM), 63%. Also, the growth inhibition in assay [3] (setting [7]) was -2%; in assay [3] (setting [8]), 83% (active); in assay [3] (at 50.0 µM), 60.6%; in assay [4] (setting [7]), -7%; in assay [4] (setting [8]), 46%; in assay [4] (at 50.0 µM), 75.3% (active). Also, the growth inhibition in assay [5] (setting [7]) was 8%; in assay [5] (setting [8]), 33%; in assay [5] (at 50.0 µM), 88.8% (active); in assay [6] (setting [7]), -5%; in assay [6] (setting [8]), 88% (active); in assay [6] (at 50.0 µM), 85.5% (active).
As for `CC(=O)SC(SC(C)=O)SC(C)=O`, the growth inhibition was 11% in assay [1] (setting [7]); 93% (active) in assay [1] (setting [8]); 93.9% (active) in assay [1] (at 50.0 µM); 0% in assay [2] (setting [7]); 98% (active) in assay [2] (setting [8]); 93.1% (active) in assay [2] (at 50.0 µM). In addition, the growth inhibition is 15% in assay [3] (setting [7]); 94% (active) in assay [3] (setting [8]); 93.1% (active) in assay [3] (at 50.0 µM); 20% in assay [4] (setting [7]); 97% (active) in assay [4] (setting [8]); 89.6% (active) in assay [4] (at 50.0 µM). For the same compound, the growth inhibition in assay [5] (setting [7]) is 29%; in assay [5] (setting [8]), 99% (active); in assay [5] (at 50.0 µM), 92% (active); in assay [6] (setting [7]) it was 16%; in assay [6] (setting [8]), 99% (active); in assay [6] (at 50.0 µM), 90.5% (active).
On to `Cc1ccc([N+](=O)[O-])c2c(NCCCN(C)C)c3ccccc3nc12`, for which the growth inhibition in assay [1] (setting [7]) is 79% (active); in assay [1] (setting [8]) it was 98% (active); in assay [1] (at 50.0 µM), 97% (active); in assay [2] (setting [7]) it was 97% (active); in assay [2] (setting [8]), 99% (active); in assay [2] (at 50.0 µM), 95.8% (active). Also, the growth inhibition is 93% (active) in assay [3] (setting [7]); 98% (active) in assay [3] (setting [8]); 97.2% (active) in assay [3] (at 50.0 µM); 95% (active) in assay [4] (setting [7]); 99% (active) in assay [4] (setting [8]); 77.3% (active) in assay [4] (at 50.0 µM). The growth inhibition in assay [5] (setting [7]) was 35%; in assay [5] (setting [8]), 97% (active); in assay [5] (at 50.0 µM) it was 87.8% (active); in assay [6] (setting [7]), 92% (active); in assay [6] (setting [8]), 99% (active); in assay [6] (at 50.0 µM), 97% (active).
Regarding `O=C1C=CC(=O)C1=Cc1ccc(Cl)c(Cl)c1`, the growth inhibition was 99% (active) in assay [1] (setting [7]); 99% (active) in assay [1] (setting [8]); 98.8% (active) in assay [1] (at 50.0 µM); 100% (active) in assay [2] (setting [7]); 99% (active) in assay [2] (setting [8]); 98.9% (active) in assay [2] (at 50.0 µM). The growth inhibition was 100% (active) in assay [3] (setting [7]); 98% (active) in assay [3] (setting [8]); 98.7% (active) in assay [3] (at 50.0 µM); 100% (active) in assay [4] (setting [7]); 99% (active) in assay [4] (setting [8]); 99.2% (active) in assay [4] (at 50.0 µM). Also, the growth inhibition in assay [5] (setting [7]) was 100% (active); in assay [5] (setting [8]) it was 99% (active); in assay [5] (at 50.0 µM), 98.8% (active); in assay [6] (setting [7]) it was 100% (active); in assay [6] (setting [8]) it was 99% (active); in assay [6] (at 50.0 µM), 99% (active).
Regarding `O=C(O)/C=C/c1ccc(Cl)cc1Cl`, the growth inhibition in assay [1] (setting [7]) is 6%; in assay [1] (setting [8]), 95% (active); in assay [1] (at 50.0 µM) it was 89.5% (active); in assay [2] (setting [7]) it was -8%; in assay [2] (setting [8]), 56%; in assay [2] (at 50.0 µM), 33.5%. Also, the growth inhibition in assay [3] (setting [7]) was 2%; in assay [3] (setting [8]), 39%; in assay [3] (at 50.0 µM), 65.8%; in assay [4] (setting [7]), 1%; in assay [4] (setting [8]), 57%; in assay [4] (at 50.0 µM) it was 37.8%. The growth inhibition in assay [5] (setting [7]) is 41%; in assay [5] (setting [8]), 85% (active); in assay [5] (at 50.0 µM) it was 74.3% (active); in assay [6] (setting [7]), 6%; in assay [6] (setting [8]), 94% (active); in assay [6] (at 50.0 µM), 92.6% (active).
